Measured values: PubChem BioAssay (NCI)
Compounds without any hit were thinned out: in the full panel of roughly 83,000, 20% have a hit.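 Treatment: one concentration, 48 hours, 96-well format. Scoring: percent growth, with anything below 10 considered active.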 A number with no mark means an inactive call. Active and inactive are the calls of the source.

How the values were obtained:
Assay in all cases: NCI-60 one-dose screen, 48 h (100 = growth as untreated, 0 = no growth, -100 = all killed)
Conditions in all cases: 10 µM
T-47D breast = tested on: T-47D breast
BT-549 breast = tested on: BT-549 breast
MDA-MB-435 melanoma = tested on: MDA-MB-435 melanoma
SW-620 colon = tested on: SW-620 colon
MCF7 breast = tested on: MCF7 breast
HCT-116 colon = tested on: HCT-116 colon
HCC-2998 colon = tested on: HCC-2998 colon
KM12 colon = tested on: KM12 colon

SMILES | growth (T-47D breast) | growth (BT-549 breast) | growth (MDA-MB-435 melanoma) | growth (SW-620 colon) | growth (MCF7 breast) | growth (HCT-116 colon) | growth (HCC-2998 colon) | growth (KM12 colon)
COc1c(C)c(C)c(OC)c2c1[nH]c(=O)c1c3cccnc3cn21 | 94.9% | 124% | 110% | 99.3% | 88.5% | 104% | 120% | 106%
O=C1/C(=C/c2ccc([N+](=O)[O-])s2)Oc2ccc(Cl)cc21 | -34.9% (active) | -67.1% (active) | -60.4% (active) | -64.4% (active) | -26.7% (active) | -52.7% (active) | -74.8% (active) | -53.3% (active)
O=C(O)CCCCSCCCCC(=O)O | 86.7% | 110% | 107% | 111% | 97.5% | 108% | 106% | 110%
CCN(Cc1ccccc1)C1CCN(Cc2cc(Br)ccc2O)CC1 | 44.3% | 80.6% | 52.1% | 63.7% | 46.5% | 38.7% | 2.04% (active) | 51.3%
CC(=O)c1c(O)cc2c3c1OC(C)(C)C1CCC(C)(CC31)O2 (stereo unspecified) | 66.4% | 90.8% | 104% | 107% | 119% | 86.8% | 115% | 94.8%
CNC(=S)Sc1ccc([N+](=O)[O-])cc1[N+](=O)[O-] | 32.2% | 20.5% | 29.5% | 36.8% | 31.5% | 27.7% | 75.1% | 13.4%
COc1cc(NS(C)(=O)=O)ccc1Nc1c2ccc(Cl)cc2nc2c(OC)cccc12 | 27.7% | 18.3% | 51% | -32% (active) | 23.7% | -63.7% (active) | -26.6% (active) | -49.4% (active)
CCCCCCCCCCCCCCCC(=O)N1CCN(C)CC1 | 74.3% | 83.1% | 59.8% | 90% | 85% | 57.3% | 81.8% | 76.2%
CCOC(=O)CSC(=S)SCC(=O)OCC | 89.6% | 106% | 94.9% | 135% | 88.7% | 99.1% | 105% | 100%
COc1cccc(-c2nnc(COc3ccc(-c4nc5ccccc5[nH]4)cc3OC)o2)c1 | 73.6% | 81.7% | 94.9% | 110% | 73.6% | 73% | 105% | 98%
COc1cc(C2C=C(c3ccc(Cl)cc3)N=C3SC(C)=CN32)cc(OC)c1OC (stereo unspecified) | 72.2% | 88.5% | 72.9% | 94.5% | 67.6% | 50.3% | 101% | 94.1%
O=[N+]([O-])c1ccc(S(=O)(=O)OCCCCOS(=O)(=O)c2ccc([N+](=O)[O-])cc2)cc1 | 100% | 106% | 95.1% | 102% | 95.9% | 108% | 100% | 107%
CCOC(=O)c1c(Cl)c2c(n1Cc1cccc(OC)c1)-c1oncc1CC2 | 35.5% | 21.7% | -28% (active) | 34.5% | 15.2% | 18.5% | 39.8% | 25.9%
COc1ccc(C2=Cc3ccc(OC(C)=O)cc3OC2)cc1 | 87.3% | 97.5% | 91.9% | 101% | 101% | 104% | 95% | 88.9%
COc1cc(OC)cc(N2CCN(C(=O)Nc3nc4cc(F)ccc4nc3OC)CC2)c1 | 70.4% | 24.4% | -31.9% (active) | 22% | 23.4% | 0.21% (active) | 21.4% | 13.7%
O=c1cc(CSc2nnc(-c3ccccc3)n2-c2ccc(F)cc2)c2ccc3ccccc3c2o1 | 76.7% | 102% | 112% | 104% | 99.5% | 86.5% | 86.9% | 95.8%
CCCCOCCOCCOCc1cc2c(cc1Br)OCO2 | 88% | 110% | 108% | 100% | 90.2% | 94.9% | 108% | 97.7%
CNCCCNCCCN1C(=O)c2ccc3c4c(ccc(c24)C1=O)C(=O)N(CCCNCc1ccccc1OC)C3=O | -30.3% (active) | 78.1% | -58.6% (active) | -19% (active) | -51.7% (active) | -8.97% (active) | -9.5% (active) | -16.9% (active)
c1ccc(C2CCCCC2)c(OCCCCCN2CCNCC2)c1 | 28% | 72.4% | 47.2% | 11.3% | -34.4% (active) | -7.58% (active) | -68.8% (active) | 35.6%
CCc1nn2c(-c3ccccc3)c(-c3cc(OC)c(OC)c(OC)c3)nc2s1 | 72.5% | 111% | 95.5% | 83.5% | 60.6% | 80.8% | 91.6% | 94.7%
Oc1ccc(/C=N\Nc2ccccn2)c(O)c1 | 33.7% | 23.7% | 34.2% | 35.3% | 0.224% (active) | 4.54% (active) | 23.9% | 38.4%
COc1ccc(C2C=C(c3ccc(Cl)c(Cl)c3)N=C3SC(C)=CN32)cc1 (stereo unspecified) | 68.3% | 89.9% | 90.6% | 91.4% | 47.1% | 14.4% | 108% | 81.6%
N#CN1CC[C@H](C(=O)Nc2ncc(-c3ccncc3)s2)C1 | -23.4% (active) | -14.7% (active) | 6.91% (active) | 7.08% (active) | 2.99% (active) | 1.83% (active) | 4.61% (active) | -1.2% (active)
O=C(Nc1ccc(OS(=O)(=O)Cc2ccccc2)cc1)C12CC3CC(CC(C3)C1)C2 | 51.3% | 71.2% | 97.9% | 25.3% | 80.7% | 63.9% | 49.1% | 42.4%
COC(=O)[C@]12CC[C@@H](C)[C@H](C)[C@@H]1C1=CC[C@@H]3[C@@]4(C)CC(=O)[C@H](O)[C@@](C)(CO)[C@@H]4C(=O)C[C@@]3(C)[C@]1(C)CC2 | -15.8% (active) | -31.4% (active) | 11.4% | 1.83% (active) | -13.4% (active) | -43.1% (active) | -61.1% (active) | -37.3% (active)
COC(=O)[C@]12CC[C@@H](C)[C@H](C)[C@@H]1C1=CC[C@@H]3[C@@]4(C)CC(=O)[C@H](O)[C@@]5(C)COC(=C45)C[C@@]3(C)[C@]1(C)CC2 | -37.3% (active) | -61.7% (active) | -27.6% (active) | -60% (active) | -45.8% (active) | -76.2% (active) | -88.1% (active) | -64.1% (active)
COc1cccc2c1O/C(=C\c1ncc([N+](=O)[O-])n1C)C2=O | 97.5% | -63.6% (active) | -62.5% (active) | -20% (active) | 3.84% (active) | -53.2% (active) | -54.9% (active) | -50.6% (active)
